Test [1] deals with Lysosomal acid glucosylceramidase (Homo sapiens) (UniProt P04062). Description: Glucocerebrosidase-p2 (AID 348; in the data active = potency below about 10 µM; also: potency is read from the fitted curve at half-maximal effect). Conditions: purified GBA, blue fluorogenic substrate, 40 min. A digest of the protocol: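 Compounds titrated from 0.6 nM upwards against 0.2 nM enzyme in pH 5.9 citric acid/KH2PO4, taurocholate, tween-20; blue fluorogenic substrate 80 uM, 40 min room temperature, stopped and read Ex 365/Em 440 for AC50.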

Test [2] can be described thus: AP1 Signaling Pathway (AID 357; active = well fitted curve in either direction with a large enough effect, not every such curve was filed as active; also: % is scaled to controls: 0 for no effect and ±100 for the full control effect). To be noted: ME-180 AP-1-bla reporter, EGF-induced, beta-lactamase ratio, 5 h; at 7.69 µM (top of the series) unless noted. A digest of the protocol:
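ME-180 cells with beta-lactamase reporter under AP-1 response element, stimulated with EC50 EGF; compounds tested in titration series, 5 h at 37 °C. CCF4 substrate added 2.5 h at room temperature; 460/530 nm emission ratio gave %activity and AC50.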

Test [3] concerns the target Cytochrome P450 1A2 (Homo sapiens) (UniProt P05177). Description: p450-cyp1a2 (AID 410; calls by dose curve; also: potency is read from the fitted curve at half-maximal effect). To be noted: recombinant CYP1A2, luciferin-ME demethylation, luminescence; series mostly up to 57 µM. A digest of the protocol: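 Inhibition was calculated relative to 57 uM furafylline (full inhibition). The reaction used human CYP1A2 at 20nM with Luciferin-ME at its Km, 100uM, driven by an NADPH-regenerating system for 60 min at room temperature.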

Test [4] can be described thus: NFAT Signaling Pathway (AID 444; active = well fitted curve in either direction with a large enough effect, not every such curve was filed as active;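 also: carbachol stimulus at about its EC50 of 1 µM final; % is scaled to controls: 0 for no effect and ±100 for the full control effect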). To be noted: Jurkat NFAT-bla M1, carbachol, beta-lactamase ratio, 5 h; at 7.69 µM (top of the series) unless noted. Summed up: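 Read-out: CCF4 FRET ratio (460 nm/530 nm) after 1 h RT dye loading, used for %activity and AC50 from titration series. Cells: Jurkat NFAT-β-lactamase/M1 line, treated with compound plus 1 uM carbachol for 5 h, 37 °C.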

Test [5] is described as follows: Stat Signaling Pathway (AID 446; active = well fitted curve in either direction with a large enough effect, not every such curve was filed as active;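 also: ME-180 cervical cancer cells given 40 pM IL-6 alongside compound; SIE-controlled beta-lactamase reporter measured as 460/530 nm FRET emission ratio; % is scaled to controls: 0 for no effect and ±100 for the full control effect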). Conditions: ME-180 (cervical carcinoma) SIE beta-lactamase reporter, IL-6 stimulated, 5 h; at 7.69 µM (top of the series) unless noted. A digest of the protocol:
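ME-180 cells carrying a SIE-driven beta-lactamase reporter are stimulated with 40 pM IL-6 for 5 h at 37C in the presence of compound. The 460/530 nm FRET substrate ratio is read after 2.5 h at RT. Data are normalised to 300 pM IL-6 and to 125 nM JAK inhibitor controls.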

Test [6] concerns the target Glucocorticoid receptor (Homo sapiens) (UniProt P04150). As to the kind of experiment: GR-GFP Redistribution (AID 450;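 active = compounds whose dose series gives a full or clear partial fitted curve of increased nuclear translocation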; also: potency is read from the fitted curve at half-maximal effect). Conditions: U2OS GR-GFP nuclear translocation, laser cytometry, 2 h.
Test [7] shares this target. As to the kind of experiment: GR-EFC Redistribution (AID 451; calls by dose curve; also: potency is read from the fitted curve at half-maximal effect). Conditions: CHO-K1 GR-EFC translocation, beta-gal luminescence, 2 h. Summed up: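 Translocation of GR-ED fusion to nuclear EA restores b-gal, read by luminescence after 1 h room-temperature detection. Engineered CHO-K1 biosensor cells, 1,000/well, exposed 2 h at 37 C to titrations up to 46 uM final.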
Test [8] deals with Mitogen-activated protein kinase 10 (Mus musculus) (UniProt Q61831). Description: JNK3 AlphaScreen Assay (AID 530; active = well fitted curve in either direction with a large enough effect, not every such curve was filed as active;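 also: kinase came from lysate of stimulated human HepG2 cells; signal reports phosphorylation of biotinylated GST-cJun 1-79 at Ser73 with 10 µM ATP; % is scaled to controls: 0 for no effect and ±100 for the full control effect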). To be noted: JNK3 lysate, c-Jun phosphorylation; series mostly up to 57.1 µM. A digest of the protocol:
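Room-temperature AlphaScreen kinase assay; pre-activated HepG2 lysate as JNK3 source, biotin-GST-cJun(1-79) substrate, 10 uM ATP, compound 15 min preincubation.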
Background: In Alpha technology, singlet oxygen from a donor bead excites a nearby acceptor bead.

The target in test [9] is Cytochrome P450 2C9 (Homo sapiens) (UniProt P11712). Description: qHTS Assay for Inhibitors and Substrates of Cytochrome P450 2C9 (AID 883). Also: % is scaled to controls: 0 for no effect and ±100 for the full control effect; nearly all actives have a fitted effect of over 60% in size. To be noted: recombinant CYP2C9, luciferin-H luminescence, 60 min; series mostly up to 57.1 µM. A digest of the protocol:
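Luminescent read-out of deoxyluciferin hydroxylation, normalized to 57uM sulphaphenazole (AC100). Reaction: 10nM enzyme, 100uM Luciferin-H (equal to KM), 25mM KPO4, 10 min compound preincubation, then 60 min with NADPH regeneration, both at 37C.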
In general terms: qHTS replaces the single test concentration by a dilution series.

The target in test [10] is Cytochrome P450 3A4 (Homo sapiens) (UniProt P08684). Description: qHTS Assay for Activators of Cytochrome P450 3A4 (AID 885). Also: nearly all actives have a fitted effect of over 65% in size. To be noted: recombinant CYP3A4, Luciferin-PPXE luminescence, 60 min; series mostly up to 57.1 µM. Summed up: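 Human CYP3A4 (20 nM) with Luciferin-PPXE at 25 uM (its KM) in 200 mM KPO4; 10 min compound preincubation, then NADPH regeneration and 60 min reaction at RT. Luciferin read by luminescence; normalized to 57 uM ketoconazole full inhibition.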

A short description of test [11]: qHTS Assay for Lipid Storage Modulators (AID 1519; calls by dose curve). Conditions: Drosophila S3 cells, BODIPY lipid droplet/cell ratio, laser cytometry, cells loaded with oleic acid; for activity change, negative = inhibition: at 57.5 µM (top of the series). Summed up: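 Cells seeded at 5,000 per well were treated with compounds over a concentration series and loaded with oleic acid (400 uM, as added). Lipid droplet fluorescence (488 nm excitation, 500-530 nm channel) was read by laser-scanning cytometry and normalized to 20 uM Triacsin C.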

Test [12] addresses Dual specificity protein kinase CLK4 (Homo sapiens) (UniProt Q9HAZ1). As to the kind of experiment: qHTS Assay for Inhibitors of CDC-like Kinase 4 (Kinase-Glo Assay) (AID 1770). Also: nearly all actives have a fitted effect of over 65% in size. Also: potency is read from the fitted curve at half-maximal effect. Conditions: recombinant Clk4, Kinase-Glo ATP depletion luminescence; series mostly up to 66.7 µM. A digest of the protocol: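 Readout: Kinase-Glo luminescence from ATP left after a 4.5 h room-temperature reaction of 25 nM Clk4 with 100 uM RS peptide and 1 uM ATP (final). Buffer: 25 mM Tris pH 7.5, 10 mM MgCl2.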

Test [13] has the same target. Description: qHTS Assay for Inhibitors of CDC-like Kinase 4 (ADP-FP Assay) (AID 1795).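 Also: recombinant human CLK4 phosphorylating RS repeat peptide at 1 µM ATP; % is scaled to controls: 0 for no effect and ±100 for the full control effect; nearly all actives have a fitted effect of over 60% in size.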 To be noted: Transcreener ADP fluorescence polarization; series mostly up to 50 µM. Summed up: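 FP readout: Orange Transcreener ADP2 tracer (4 nM) plus ADP antibody, read after 30 min at room temperature. Kinase step: 6.25 nM Clk4, 100 uM RS peptide, 1 uM ATP, pH 7.5, 1 h.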
Test [14] concerns the target Ubiquitin carboxyl-terminal hydrolase 1 (Homo sapiens) (UniProt O94782). Description: Inhibitors of USP1/UAF1: Pilot qHTS (AID 504865).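 Also: rhodamine fluorescence freed from ubiquitin-rhodamine substrate followed over time; top concentration of the series differs between compounds; % is scaled to controls: 0 for no effect and ±100 for the full control effect; nearly all actives have a fitted effect of over 35% in size.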 Conditions: purified USP1/UAF1, Ub-rhodamine cleavage fluorescence; series mostly up to 54.9 µM. A digest of the protocol:
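1nM USP1/UAF1 + cpd, 15 min RT; start w/ Ub-Rho 150nM final; kinetic FL 480/540 nm, 6 reads q60 s. Buffer 50mM HEPES pH 7.8, 0.5mM EDTA, 1mM TCEP, 0.01% Tween-20, 0.1 mg/ml BSA.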

The nature of test [15]: Primary qHTS for small molecule stabilizers of the endoplasmic reticulum resident proteome: Secreted ER Calcium Modulated Protein (SERCaMP) assay (AID 1508630). Also: % is scaled to controls: 0 for no effect and ±100 for the full control effect. Conditions: SH-SY5Y GLuc-SERCaMP (Gaussia luciferase released on ER calcium loss) secretion, thapsigargin, luminescence; series mostly up to 38.4 µM. A digest of the protocol:
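GLuc-SERCaMP-expressing SH-SY5Y cells, pretreated 16 h with compound, are challenged with thapsigargin to empty ER calcium stores; after 4 h, coelenterazine is added directly to the medium and luminescence is imaged.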

Test [16] deals with Dual specificity protein kinase CLK4 (Homo sapiens) (UniProt Q9HAZ1). As to the kind of experiment: qHTS Assay for Inhibitors of CDC-like Kinase 4 (ADP-Glo Assay) (AID 1771). Also: nearly all actives have a fitted effect of over 70% in size. Also: potency is read from the fitted curve at half-maximal effect. Conditions: recombinant CLK4, ADP-Glo luminescence; series mostly up to 80 µM. A digest of the protocol:
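Kinase reaction: Clk4 at 25 nM, RS repeat peptide substrate at 100 uM, ATP at 1 uM, 1 hr, room temperature. Product ADP detected as luciferase signal via ADP-Glo.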

The target of test [17] is 3',5'-cyclic-AMP phosphodiesterase 4B (Homo sapiens) (UniProt Q07343). Description: qHTS Assay for Inhibitors of PDE-IV (AID 607; active = well fitted activation curve with a large enough effect in the main read-out, with a control signal flat, not every such curve was filed as active; also: % of control where 0% means no effect). To be noted: HEK293 ACTOne CNG channel cells, membrane potential fluorescence; series mostly up to 22.9 µM. A digest of the protocol:
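HEK293 ACTOne cells with CNG channel (1000/well), endogenous PDE4; membrane potential dye, compounds up to 22.9 uM final. Fluorescence Ex 535/Em 590; RO 20-1724 (100 uM final) as reference.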

Test [18] has as its target Cytochrome P450 3A4 (Homo sapiens) (UniProt P08684). As to the kind of experiment: qHTS Assay for Inhibitors and Substrates of Cytochrome P450 3A4 (AID 884). Also: potency is read from the fitted curve at half-maximal effect; nearly all actives have a fitted effect of over 50% in size. Conditions: recombinant CYP3A4, Luciferin-PPXE luminescence; series mostly up to 57.1 µM. Summed up: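 20 nM human CYP3A4 with 25 uM Luciferin-PPXE (at KM) in 200 mM KPO4, preincubated 10 min with compound; NADPH regeneration started a 60 min RT reaction. Luciferin detected by luminescence, normalized to 57 uM ketoconazole as full inhibition.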

[19] abbreviates: measured here: cell count channel max response.
Where [20] appears, read: measured here: lipid channel max response.

Records with an inconclusive call do not appear. The source made the active and inactive calls. Unless noted, calls follow the shape of the dose curve; as a rule, active = well fitted curve in the direction sought with a large enough effect; inconclusive = small, poorly fitted or top-dose-only effect, or another doubt; inactive = no such curve, though single readings can be large; an effect the other way counts as inactive or inconclusive.

These results are taken from PubChem BioAssay (NCATS).

3',5'-cyclic-AMP phosphodiesterase 4B (Homo sapiens), sequence (Q07343 whole entry, looked up): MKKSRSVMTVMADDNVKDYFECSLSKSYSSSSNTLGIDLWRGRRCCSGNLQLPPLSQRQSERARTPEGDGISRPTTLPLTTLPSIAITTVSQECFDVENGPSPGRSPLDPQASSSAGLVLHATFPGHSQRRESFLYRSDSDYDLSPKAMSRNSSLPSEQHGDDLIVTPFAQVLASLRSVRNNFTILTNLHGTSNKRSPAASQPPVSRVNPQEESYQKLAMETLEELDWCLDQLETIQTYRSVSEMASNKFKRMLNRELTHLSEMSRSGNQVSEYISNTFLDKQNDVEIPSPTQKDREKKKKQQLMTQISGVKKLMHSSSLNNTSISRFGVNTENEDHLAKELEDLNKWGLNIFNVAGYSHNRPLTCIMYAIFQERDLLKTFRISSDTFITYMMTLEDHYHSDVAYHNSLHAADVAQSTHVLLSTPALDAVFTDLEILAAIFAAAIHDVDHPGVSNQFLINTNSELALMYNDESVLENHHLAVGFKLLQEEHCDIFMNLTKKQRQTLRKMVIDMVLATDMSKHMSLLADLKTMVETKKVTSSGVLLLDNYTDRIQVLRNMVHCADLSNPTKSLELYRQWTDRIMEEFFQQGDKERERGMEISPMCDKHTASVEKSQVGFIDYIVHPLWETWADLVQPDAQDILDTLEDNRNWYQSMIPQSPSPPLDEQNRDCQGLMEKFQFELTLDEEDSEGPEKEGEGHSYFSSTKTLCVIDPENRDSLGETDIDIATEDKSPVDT
Cytochrome P450 3A4 (Homo sapiens), sequence (P08684 whole entry, looked up): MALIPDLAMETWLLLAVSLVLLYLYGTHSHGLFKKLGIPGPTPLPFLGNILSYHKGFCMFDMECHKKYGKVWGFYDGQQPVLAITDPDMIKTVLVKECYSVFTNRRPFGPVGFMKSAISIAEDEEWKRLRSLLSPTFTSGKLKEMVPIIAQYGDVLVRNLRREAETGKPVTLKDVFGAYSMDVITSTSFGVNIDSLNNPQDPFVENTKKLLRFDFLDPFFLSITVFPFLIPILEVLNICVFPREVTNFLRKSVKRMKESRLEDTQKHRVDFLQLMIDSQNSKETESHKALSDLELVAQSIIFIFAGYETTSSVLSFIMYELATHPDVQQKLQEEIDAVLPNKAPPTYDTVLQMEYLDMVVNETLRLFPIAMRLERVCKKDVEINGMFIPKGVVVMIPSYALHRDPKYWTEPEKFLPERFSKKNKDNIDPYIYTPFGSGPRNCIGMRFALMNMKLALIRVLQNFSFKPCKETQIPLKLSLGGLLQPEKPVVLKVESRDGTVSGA
Glucocorticoid receptor (Homo sapiens), sequence (P04150 whole entry, looked up, the tested form may be a part): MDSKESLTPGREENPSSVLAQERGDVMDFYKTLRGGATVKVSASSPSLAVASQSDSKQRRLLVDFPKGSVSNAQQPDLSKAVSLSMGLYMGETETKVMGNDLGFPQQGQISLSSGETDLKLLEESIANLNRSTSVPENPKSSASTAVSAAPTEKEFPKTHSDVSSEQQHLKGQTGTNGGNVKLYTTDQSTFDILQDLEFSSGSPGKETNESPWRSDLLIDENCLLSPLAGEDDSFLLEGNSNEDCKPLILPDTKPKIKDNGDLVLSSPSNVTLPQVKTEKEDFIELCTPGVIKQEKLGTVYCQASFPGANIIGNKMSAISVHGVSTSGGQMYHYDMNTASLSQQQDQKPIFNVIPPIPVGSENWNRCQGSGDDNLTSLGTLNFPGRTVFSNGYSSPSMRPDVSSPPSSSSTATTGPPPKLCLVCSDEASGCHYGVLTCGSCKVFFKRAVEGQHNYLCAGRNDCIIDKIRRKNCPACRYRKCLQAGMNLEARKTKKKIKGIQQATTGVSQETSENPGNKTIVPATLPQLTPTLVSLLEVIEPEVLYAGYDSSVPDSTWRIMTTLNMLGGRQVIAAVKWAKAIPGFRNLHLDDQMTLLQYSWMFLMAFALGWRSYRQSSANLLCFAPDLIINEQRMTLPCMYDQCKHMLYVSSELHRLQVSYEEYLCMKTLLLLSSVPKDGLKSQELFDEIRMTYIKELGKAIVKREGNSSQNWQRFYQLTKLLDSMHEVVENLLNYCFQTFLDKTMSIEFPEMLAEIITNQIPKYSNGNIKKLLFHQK
Ubiquitin carboxyl-terminal hydrolase 1 (Homo sapiens), sequence (O94782 whole entry, looked up): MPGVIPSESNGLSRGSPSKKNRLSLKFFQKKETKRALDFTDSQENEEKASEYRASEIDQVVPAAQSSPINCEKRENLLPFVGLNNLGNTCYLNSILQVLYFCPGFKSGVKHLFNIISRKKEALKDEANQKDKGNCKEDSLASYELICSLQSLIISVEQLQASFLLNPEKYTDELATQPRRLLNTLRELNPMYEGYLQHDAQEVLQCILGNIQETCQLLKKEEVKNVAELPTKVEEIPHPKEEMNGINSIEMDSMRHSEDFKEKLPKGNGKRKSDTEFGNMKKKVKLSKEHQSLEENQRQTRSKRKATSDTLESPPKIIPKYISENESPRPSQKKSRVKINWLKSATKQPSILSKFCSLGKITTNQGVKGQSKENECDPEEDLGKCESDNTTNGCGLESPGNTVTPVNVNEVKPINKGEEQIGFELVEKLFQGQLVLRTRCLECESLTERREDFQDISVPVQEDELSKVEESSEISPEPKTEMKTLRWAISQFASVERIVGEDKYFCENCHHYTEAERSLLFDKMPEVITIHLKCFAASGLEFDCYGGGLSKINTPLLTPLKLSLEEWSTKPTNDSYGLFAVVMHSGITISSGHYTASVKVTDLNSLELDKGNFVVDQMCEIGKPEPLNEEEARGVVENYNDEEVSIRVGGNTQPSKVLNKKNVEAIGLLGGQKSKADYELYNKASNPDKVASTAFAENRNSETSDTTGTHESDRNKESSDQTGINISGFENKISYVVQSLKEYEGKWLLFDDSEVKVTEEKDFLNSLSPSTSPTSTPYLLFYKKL
Lysosomal acid glucosylceramidase (Homo sapiens), sequence (P04062 whole entry, looked up): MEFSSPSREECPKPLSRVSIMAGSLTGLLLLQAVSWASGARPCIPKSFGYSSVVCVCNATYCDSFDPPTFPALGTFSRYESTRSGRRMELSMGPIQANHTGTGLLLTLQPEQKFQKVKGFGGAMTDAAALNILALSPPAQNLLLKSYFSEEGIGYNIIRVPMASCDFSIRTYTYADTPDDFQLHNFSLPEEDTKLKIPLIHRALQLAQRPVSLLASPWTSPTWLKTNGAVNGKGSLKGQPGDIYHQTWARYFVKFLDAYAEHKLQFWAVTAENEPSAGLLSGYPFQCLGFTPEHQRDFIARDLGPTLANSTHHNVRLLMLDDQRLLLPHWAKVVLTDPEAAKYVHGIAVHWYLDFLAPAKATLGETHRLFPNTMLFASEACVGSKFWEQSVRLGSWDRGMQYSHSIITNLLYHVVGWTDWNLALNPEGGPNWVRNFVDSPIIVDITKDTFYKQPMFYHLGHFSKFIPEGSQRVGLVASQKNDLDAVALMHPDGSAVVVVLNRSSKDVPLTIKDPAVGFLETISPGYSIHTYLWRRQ
Dual specificity protein kinase CLK4 (Homo sapiens), sequence (Q9HAZ1 whole entry, looked up): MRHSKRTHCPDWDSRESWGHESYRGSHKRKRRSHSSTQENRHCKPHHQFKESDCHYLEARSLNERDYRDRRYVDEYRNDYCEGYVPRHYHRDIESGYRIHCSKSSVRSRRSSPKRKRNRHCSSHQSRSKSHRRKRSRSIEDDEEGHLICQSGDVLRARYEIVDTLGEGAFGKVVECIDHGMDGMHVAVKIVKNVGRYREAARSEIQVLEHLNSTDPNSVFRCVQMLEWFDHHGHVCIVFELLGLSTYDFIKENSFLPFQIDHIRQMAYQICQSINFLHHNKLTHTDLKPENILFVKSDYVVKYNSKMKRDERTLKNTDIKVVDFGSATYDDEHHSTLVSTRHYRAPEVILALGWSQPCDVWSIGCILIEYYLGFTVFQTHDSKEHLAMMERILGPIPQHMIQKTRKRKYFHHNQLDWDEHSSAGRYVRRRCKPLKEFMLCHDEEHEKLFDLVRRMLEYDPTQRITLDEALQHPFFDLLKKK
Cytochrome P450 1A2 (Homo sapiens), sequence (P05177 whole entry, looked up): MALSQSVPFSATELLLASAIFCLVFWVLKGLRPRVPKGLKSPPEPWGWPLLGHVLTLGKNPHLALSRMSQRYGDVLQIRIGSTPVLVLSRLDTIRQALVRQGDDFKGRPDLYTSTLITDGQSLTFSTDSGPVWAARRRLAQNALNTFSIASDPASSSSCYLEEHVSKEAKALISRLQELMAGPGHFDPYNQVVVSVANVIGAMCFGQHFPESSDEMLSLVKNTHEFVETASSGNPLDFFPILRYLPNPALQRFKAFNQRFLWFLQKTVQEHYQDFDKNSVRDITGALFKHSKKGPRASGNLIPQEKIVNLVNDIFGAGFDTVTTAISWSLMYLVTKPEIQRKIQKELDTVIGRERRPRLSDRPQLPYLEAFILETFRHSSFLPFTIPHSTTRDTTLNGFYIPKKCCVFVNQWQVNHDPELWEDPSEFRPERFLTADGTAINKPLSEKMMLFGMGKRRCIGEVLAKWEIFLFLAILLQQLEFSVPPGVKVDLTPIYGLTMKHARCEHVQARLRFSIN
Cytochrome P450 2C9 (Homo sapiens), sequence (P11712 whole entry, looked up): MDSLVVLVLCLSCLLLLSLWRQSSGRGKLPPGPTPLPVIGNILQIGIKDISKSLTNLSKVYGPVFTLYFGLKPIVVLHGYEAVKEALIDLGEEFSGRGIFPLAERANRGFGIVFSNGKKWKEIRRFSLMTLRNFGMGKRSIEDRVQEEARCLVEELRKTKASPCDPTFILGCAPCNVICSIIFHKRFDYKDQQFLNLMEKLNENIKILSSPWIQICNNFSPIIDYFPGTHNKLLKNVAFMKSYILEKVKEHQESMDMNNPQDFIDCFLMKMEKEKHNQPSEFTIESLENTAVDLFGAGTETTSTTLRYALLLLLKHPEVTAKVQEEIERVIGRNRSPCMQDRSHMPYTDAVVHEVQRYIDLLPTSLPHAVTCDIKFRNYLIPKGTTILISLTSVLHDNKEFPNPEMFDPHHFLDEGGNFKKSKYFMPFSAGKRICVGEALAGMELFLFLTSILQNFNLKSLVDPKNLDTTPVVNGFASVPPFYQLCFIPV

For the compound `CCNc1ncc2nc(-c3cn(C)c4ccccc34)c(=O)n(-c3ccccc3)c2n1`, the Potency was > 11.4 µM (inactive) in test [1]; 15.8 µM (active) in [3]; > 9.22 µM (inactive) in test [6]; > 46 µM (inactive) in [7]; 20 µM (active) in test [12]. The activity change, negative = inhibition in test [2] is 2.53% (inactive); in test [4], 3.22% (inactive); in test [11], -0.273% (inactive). In addition, in test [5], the activity, negative = inhibition was -9.31% (inactive). The result in [8] was inactive. In addition, the Potency entry in [9], in [10], in test [13], in test [14] and in [15] was “inactive” throughout. In addition, the max response was 19.3% in test [11] (setting [19]) and 17.5% in test [11] (setting [20]).

Turning to `COc1ccc(-c2nc3cnc(N4CCOCC4)nc3n(-c3ccccc3)c2=O)cc1`, the Potency was > 11.4 µM (inactive) in test [1], > 9.22 µM (inactive) in [6] and > 46 µM (inactive) in test [7]. Besides, the activity change, negative = inhibition in test [2] was 25.7% (inactive); in test [11], 1.08% (inactive). In addition, in [5], the activity, negative = inhibition is 13.1% (inactive). Moreover, the compound was classed as inactive in test [8]. The max response came out at 22% in test [11] (setting [19]) and 21.4% in test [11] (setting [20]). In addition, the Potency result in [12], in [16], in test [14] and in [15] was “inactive” throughout.

Consider `CCNc1ncc2ncc(=O)n(CCOC)c2n1`, for which the Potency was > 11.4 µM (inactive) in test [1]; > 46 µM (inactive) in test [6]; > 46 µM (inactive) in test [7]; 15.8 µM (active) in test [12]; 11.2 µM (active) in test [16]. Moreover, the activity change, negative = inhibition in [2] was -22.6% (inactive); in [4] it was 4.31% (inactive); in [11], 6.16% (inactive). For the same compound, the activity, negative = inhibition in test [5] is -26.5% (inactive). Moreover, the result in test [8] was inactive. Further, the Potency result in test [17], in [14] and in [15] was “inactive” in each case. For the same compound, the max response in test [11] (setting [19]) came out at 18.7%; in test [11] (setting [20]) it was 22.5%.

As for `Cc1cnc(CNc2ncncc2-c2cccc(C#N)c2)cn1`, the Potency in [1] was > 11.4 µM (inactive); in test [3] it was 12.6 µM (active); in test [6], > 46 µM (inactive); in test [7], > 46 µM (inactive); in test [18], 2 µM (active); in test [12] it was 28.2 µM (active). Also, the values for the activity change, negative = inhibition in test [2], in test [4] and in test [11] were 15% (inactive), 1.24% (inactive) and 8.03% (inactive), respectively. Further, the activity, negative = inhibition in [5] was 9.2% (inactive). For the same compound, the compound was classed as inactive in test [8]. Besides, the Potency result in test [17], in [10], in test [14] and in [15] was “inactive” in each case. Further, the max response is 20.9% in test [11] (setting [19]) and 25.3% in test [11] (setting [20]).

Consider `COc1ccc(-n2c(=O)cnc3cnc(N4CCOCC4)nc32)cc1`, for which the Potency in test [1] was > 11.4 µM (inactive); in [6] it was > 9.22 µM (inactive); in [7], > 46 µM (inactive); in test [12] it was 28.2 µM (active). The values for the activity change, negative = inhibition in [2], in test [4] and in [11] were 4.95% (inactive), 1.82% (inactive) and 6.91% (inactive), respectively. The activity, negative = inhibition in test [5] was -10.3% (inactive). The result in [8] was inactive. The Potency entry in test [17], in [14] and in [15] was “inactive” in each case. Moreover, the max response was determined as 0.0679% in [11] (setting [19]) and 8.45% in test [11] (setting [20]).
